Data: the supplement of paper PMC10981050
Values joined by “and” are separate entries in the source; they are usually repeats but may differ in a detail not shown here. Equal values may be shown once. Where a name gives a salt, the structure may show the parent alone.

Assays:
Experiment in all cases: cell viability relative to vehicle control; higher = less cytotoxic
Conditions in all cases: 10 µM
K562 = tested on: K562
Procedure, shortened: (§1)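 CRISPR-edited mutant clones and isogenic wild-type clones from four leukaemia lines were screened against Selleck bioactive, kinase and epigenetic probe libraries, with identity-inconsistent compounds excluded. Each compound was acoustically dispensed at a single 10 µM dose into 384-well plates holding 2000 cells in 50 µL medium per well. After 48 h the supernatant was removed and CellTiter-Glo luminescence was read. Viability was expressed as percent of the on-plate vehicle control and analysed in Genedata Screener.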

MARIMO = tested on: MARIMO
Procedure, shortened: as §1

MOLM14 = tested on: MOLM14
Procedure, shortened: as §1

OCI-AML2 = tested on: OCI-AML2
Procedure, shortened: as §1

| SMILES | cell viability (K562; SRSF2 genotype: SRSF2 P95H/wt) | cell viability (K562; SRSF2 genotype: SRSF2 wt/wt) | cell viability (MARIMO; SRSF2 genotype: SRSF2 P95H/wt) | cell viability (MARIMO; SRSF2 genotype: SRSF2 wt/wt) | cell viability (MOLM14; SRSF2 genotype: SRSF2 P95H/wt) | cell viability (MOLM14; SRSF2 genotype: SRSF2 wt/wt) | cell viability (OCI-AML2; SRSF2 genotype: P95H/wt) | cell viability (OCI-AML2; SRSF2 genotype: wt/wt) |
| --- | --- | --- | --- | --- | --- | --- | --- | --- |
| COc1ccc2c(c1)c(CC(=O)O)c(C)n2C(=O)c1ccc(Cl)cc1 [Indometacin Sodium] | 97.1% and 90.1% | 101% | 96.7% | 103% | 105% | 101% | 98.3% | 110% |
| COc1ccc2c(O[C@@H]3C[C@H]4C(=O)N[C@]5(C(=O)NS(=O)(=O)C6CC6)C[C@H]5/C=C\CCCCN(C)C(=O)[C@@H]4C3)cc(-c3nc(C(C)C)cs3)nc2c1C | 70.6% and 60.2% | 62.9% | 61.6% | 75.3% | 79.1% | 71.6% | 55.2% | 58.8% |
| CN(C)Cc1ccc(S(=O)(=O)n2ccc(/C=C/C(=O)NO)c2)cc1 [Resminostat (RAS2410)] | 1.83% and 16.1% | 11.8% | 2.94% | 2.37% | 0.76% | 0.51% | 0.72% | 1.22% |
| COc1ccc(S(=O)(=O)Nc2cc(-c3c(O)ccc4ccccc34)c(O)c3ccccc23)cc1 | 7.52% and 4.96% | 34.5% | 0.33% | 0.36% | 0.32% | 0.34% | 0.37% | 0.35% |
| O=C(O)C[C@H](O)C[C@H](O)/C=C/c1c(C2CC2)nc2ccccc2c1-c1ccc(F)cc1 [Pitavastatin calcium (Livalo)] | 37.4% and 50.7% | 34.6% | 25.3% | 34.4% | 32.9% | 48.4% | 1.41% | 4.89% |
| O=c1[nH]cc(F)c(=O)[nH]1 [Adrucil (Fluorouracil)] | 92.3% and 90% | 74.5% | 68.5% | 67.4% | 37.5% | 26.1% | 49.1% | 55.1% |
| O=C1CCC(N2C(=O)c3ccccc3C2=O)C(=O)N1 (stereo not drawn) [Thalidomide] | 92.1% and 86.8% | 84.5% | 83.2% | 86.4% | 87.5% | 86.7% | 93.8% | 91.4% |
| O=C1C(=O)N(Cc2ccc(Cl)c(Cl)c2)c2ccccc21 [Apoptosis Activator 2] | 62.4% and 47.9% | 37.7% | 25.5% | 33.1% | 3.92% | 1.81% | 32% | 13.7% |
| CCCNCC(O)COc1ccccc1C(=O)CCc1ccccc1 (stereo not drawn) [Propafenone HCl] | 78.7% and 84.2% | 79.2% | 66.1% | 70.5% | 73.2% | 81.2% | 68.3% | 68% |
| O=C(Cc1ccc(-c2ccc(OCCN3CCOCC3)cc2)cn1)NCc1ccccc1 | 10.7% and 34.3% | 33% | 6.74% | 9.4% | 1.55% | 2.72% | 4.61% | 8.35% |
| CCN(CC)c1ccc2cc(C(=O)O)c(=O)oc2c1 [7-(Diethylamino)coumarin-3-carboxylic acid] | 112% and 101% | 105% | 95.4% | 108% | 98% | 110% | 100% | 103% |
